The nature of experiment [1]: ATG_E_Box_CIS: Attagene CIS-FACTORIAL HepG2 Assay for human Enhancer Box (E-box) (AID 2282936). Particulars: HepG2 E-box cis-reporter transcription, actives raise or lower the signal. In short, it runs like this: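 DMSO served as negative control and baseline for bidirectional fitting. Human hepatoma HepG2 cells, transiently transfected with cis-reporter constructs, were dosed 24 h; reporter mRNA read by RT-PCR and capillary electrophoresis.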

Experiment [2] in a line: ATG_M_61_CIS: Attagene CIS-FACTORIAL HepG2 Assay for M61 Transcription Factor (Internal Marker) (AID 2282937). As to conditions: HepG2 Attagene CIS-FACTORIAL M61 internal marker reporter; actives raise or lower the signal. The method, boiled down:
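HepG2 cells transiently transfected with multiplexed cis-promoter reporter units reporting endogenous transcription factor activity, measured 24 h after dosing. Reporter mRNA quantified by RT-PCR and capillary electrophoresis; bidirectional fit against DMSO baseline.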

Experiment [3] is described as follows: ATG_EGR_CIS: Attagene CIS-FACTORIAL HepG2 Assay for human Early Growth Response 1 (EGR1) (AID 2282938). Particulars: HepG2 Attagene CIS-FACTORIAL EGR reporter mRNA; actives raise or lower the signal. The method, boiled down: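 HepG2 cells transiently transfected with cis-element-driven multiplexed reporter units, dosed for 24 h. EGR1-element reporter mRNA quantified by RT-PCR, 6-FAM labelling, HpaI digestion and capillary electrophoresis; bidirectional fit versus DMSO.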

A short description of experiment [4]: ATG_M_19_CIS: Attagene CIS-FACTORIAL HepG2 Assay for M19 Transcription Factor (Internal Marker) (AID 2282939). As to conditions: HepG2 Attagene CIS-FACTORIAL M19 internal marker reporter; actives raise or lower the signal. In short, it runs like this:
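Following a 24 h exposure, RNA from transfected HepG2 cells was reverse-transcribed, PCR-amplified with reporter-specific primers, end-labelled with 6-FAM and HpaI-digested before capillary separation. Values represent gain or loss versus DMSO.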

Experiment [5] can be described thus: ATG_ERE_CIS: Attagene CIS-FACTORIAL HepG2 Assay for Estrogen Response Element (ERE) (AID 2282940). Particulars: HepG2 ERE cis-reporter, Attagene RNA transcript; actives raise or lower the signal. In short, it runs like this: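 HepG2, transient cis-reporter units, 24 h exposure. RNA isolated, oligo(dT) RT, reporter-specific PCR, FAM extension, HpaI cut, CE detection. Gain/loss-of-signal vs DMSO.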

Experiment [6] in a line: ATG_Ets_CIS: Attagene CIS-FACTORIAL HepG2 Assay for human Erythroblast Transformation Specific (ETS) (AID 2282941). Particulars: HepG2 ETS cis-reporter transcription, actives raise or lower the signal. The method, boiled down: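 HepG2 cells transfected with multiple cis-regulated reporter units measuring endogenous ETS-driven transcription, 24 h after dosing. Reporter mRNA quantified by RT-PCR with capillary electrophoresis; bidirectional fit relative to DMSO.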

In experiment [7] the target is Hepatocyte nuclear factor 3-beta (Homo sapiens) (UniProt Q9Y261). Description: ATG_FoxA2_CIS: Attagene CIS-FACTORIAL HepG2 Assay for human Forkhead box A2 (FOXA2) (AID 2282942). As to conditions: HepG2 cis-reporter transcription factor activity, 24 h; actives raise or lower the signal. The method, boiled down:
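HepG2 transiently transfected with a multiplexed cis-promoter reporter library read endogenous FOXA2 activity. After 24 h compound exposure, reporter mRNA was quantified by RT-PCR, HpaI digestion and capillary electrophoresis. Bidirectional fit against DMSO.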

Experiment [8] is described as follows: ATG_FoxO_CIS: Attagene CIS-FACTORIAL HepG2 Assay for human Forkhead box O (FoxO) (AID 2282943). Particulars: HepG2 Attagene cis-reporter, FoxO element, mRNA; actives raise or lower the signal. The method, boiled down: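 Endogenous transcription factor activity read from multiplexed cis-promoter reporter transcripts in transiently transfected HepG2, 24 h after dosing. Reporter RNA measured via RT-PCR plus capillary electrophoresis of FAM-labeled products; gain or loss relative to DMSO.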

The nature of experiment [9]: ATG_GATA_CIS: Attagene CIS-FACTORIAL HepG2 Assay for human GATA Binding Protein (AID 2282944). Particulars: HepG2 GATA cis-element reporter, Attagene multiplex mRNA; actives raise or lower the signal. The method, boiled down:
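DMSO serves as negative control and baseline for bidirectional fitting of reporter mRNA changes. HepG2 cells bearing transiently transfected cis-promoter reporters were exposed 24 h; transcripts detected via RT-PCR and capillary electrophoresis.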

Experiment [10] in a line: ATG_GLI_CIS: Attagene CIS-FACTORIAL HepG2 Assay for human Zinc Finger Protein GLI1 (AID 2282945). As to conditions: HepG2, Attagene cis-factorial reporter mRNA, GLI element; actives raise or lower the signal. The method, boiled down: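 Bidirectional curve fits relative to DMSO, using reporter mRNA levels from RT-PCR plus capillary electrophoresis. Cells were HepG2 transiently carrying cis-regulated reporter constructs, harvested 24 h after dosing.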

A short description of experiment [11]: ATG_GRE_CIS: Attagene CIS-FACTORIAL HepG2 Assay for human Glucocorticoid Response Elements (GRE) (AID 2282947). Particulars: HepG2 GRE cis-reporter, Attagene multiplex mRNA; actives raise or lower the signal. In short, it runs like this:
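Assay uses human hepatoma HepG2 cells transfected with cis-promoter reporter units, exposed 24 h. mRNA from reporters detected by RT-PCR plus capillary electrophoresis; DMSO serves as negative control and baseline.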

The nature of experiment [12]: ATG_ISRE_CIS: Attagene CIS-FACTORIAL HepG2 Assay for human Interferon Regulatory Factor 1 (IRF1) binding to an Interferon-Stimulated Response Element (ISRE) (AID 2282948). Particulars: HepG2 ISRE cis-reporter (Attagene), mRNA transcription readout; actives raise or lower the signal. In short, it runs like this: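 Transiently transfected HepG2 cells carrying cis-element reporter units, dosed 24 hours. Reporter mRNA quantified by RT-PCR, fluorescent primer extension, HpaI digestion and capillary electrophoresis. Bidirectional fitting relative to DMSO.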

Experiment [13] can be described thus: ATG_M_32_CIS: Attagene CIS-FACTORIAL HepG2 Assay for M32 Transcription Factor (Internal Marker) (AID 2282949).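 Note: background control marker of the multiplexed CIS panel rather than a real target.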 Particulars: HepG2 Attagene cis-factorial M32 reporter, mRNA; actives raise or lower the signal. In short, it runs like this:
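Following 24 h chemical exposure of HepG2 cells transiently expressing cis-promoter reporter constructs, reporter transcript levels were determined by RT-PCR with fluorescent labelling and capillary electrophoresis, then fitted bidirectionally against DMSO.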

Experiment [14] can be described thus: ATG_M_06_CIS: Attagene CIS-FACTORIAL HepG2 Assay for M06 Transcription Factor (Internal Marker) (AID 2282950). As to conditions: HepG2 Attagene CIS-FACTORIAL M06 internal marker reporter; actives raise or lower the signal. In short, it runs like this:
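Fluorescence-labelled RT-PCR products from cis-promoter reporter units, cut with HpaI and resolved by capillary electrophoresis, give the signal. Cells are human HepG2, dosed for 24 h. Serves as background control, fitted relative to DMSO.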

The target in experiment [15] is Hypoxia-inducible factor 1-alpha (Homo sapiens) (UniProt Q16665). Description: ATG_HIF1a_CIS: Attagene CIS-FACTORIAL HepG2 Assay for human Hypoxia Inducible Factor 1 (HIF1A) (AID 2282951). Particulars: HepG2 Attagene cis-factorial HIF1a reporter transcription; actives raise or lower the signal. In short, it runs like this: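 HepG2 cells transiently transfected with multiple cis-regulated reporter transcription units measure endogenous transcription factor activity. After 24 h exposure, reporter mRNA is quantified by RT-PCR with 6-FAM labelling, HpaI digestion and capillary electrophoresis. Bidirectional fitting against DMSO.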

Experiment [16] deals with Hepatocyte nuclear factor 6 (Homo sapiens) (UniProt Q9UBC0). Description: ATG_HNF6_CIS: Attagene CIS-FACTORIAL HepG2 Assay for human Hepatocyte Nuclear Factor 6 (HNF6) (AID 2282952). As to conditions: HepG2 Attagene cis-factorial HNF6 reporter transcription; actives raise or lower the signal. The method, boiled down:
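HepG2 cells transiently transfected with cis-element-driven multiple reporter transcription units, dosed 24 h; reporter mRNA quantified by RT-PCR, FAM primer extension, HpaI digestion and capillary electrophoresis; bidirectional fit versus DMSO baseline.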

In experiment [17] the target is Heat shock factor protein 1 (Homo sapiens) (UniProt Q00613). The experiment can be described thus: ATG_HSE_CIS: Attagene CIS-FACTORIAL HepG2 Assay for human Heat Shock Transcription Factor 1 (HSE) (AID 2282953). As to conditions: HepG2 HSE cis-reporter, Attagene RNA transcription; actives raise or lower the signal. The method, boiled down:
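After a 24 h incubation with test chemical, transfected HepG2 cells were harvested for RNA; reporter transcripts were measured by RT-PCR and capillary electrophoresis. Values reflect gain or loss of signal relative to DMSO.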

Experiment [18] is described as follows: ATG_MRE_CIS: Attagene CIS-FACTORIAL HepG2 Assay for human Metal Responsive Element (MRE) (AID 2282954). Particulars: HepG2 MRE cis-reporter transcription, Attagene multiplex; actives raise or lower the signal. In short, it runs like this:
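After a 24 h chemical exposure, transiently transfected HepG2 cells yield RNA whose reporter sequences are amplified, FAM-labelled and sized by capillary electrophoresis. Curves are fitted bidirectionally relative to DMSO.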

Experiment [19] is described as follows: ATG_PBREM_CIS: Attagene CIS-FACTORIAL HepG2 Assay for human Phenobarbital-responsive Enhancer Module (PBREM) (AID 2282955). As to conditions: HepG2 PBREM cis-reporter, Attagene multiplexed transcription; actives raise or lower the signal. In short, it runs like this:
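HepG2 cells transiently transfected with multiple cis-regulated reporter units measure endogenous transcription factor activity; 24 h compound exposure. Reporter mRNA quantified by RT-PCR, fluorescent labelling, HpaI digestion and capillary electrophoresis; bidirectional fit versus DMSO.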

The target of experiment [20] is Bile acid receptor (Homo sapiens) (UniProt Q96RI1). The experiment can be described thus: ATG_IR1_CIS: Attagene CIS-FACTORIAL HepG2 Assay for human Nuclear Receptor Subfamily 1 Group H Member 4 (NR1H4), IR1 submotif (AID 2282946). As to conditions: IR1 reporter transcription, actives raise or lower the signal. The method, boiled down:
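Cells (human HepG2) carry transiently transfected cis-promoter reporter transcription units. Compounds are incubated 24 h, total RNA is reverse-transcribed and amplified, and labelled fragments are resolved by capillary electrophoresis. Curves use DMSO as baseline.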

Each structure is given as a SMILES string. Active and inactive are the calls of the source. Rule for the calls: active = hit-call score of the fitted dose curve at least 0.9, where 1 is the maximum; inactive = score below 0.9.

What is called AC50 is the concentration giving half of the maximal activity seen.

Sequence of Hepatocyte nuclear factor 3-beta (Homo sapiens) (Q9Y261 whole entry, looked up): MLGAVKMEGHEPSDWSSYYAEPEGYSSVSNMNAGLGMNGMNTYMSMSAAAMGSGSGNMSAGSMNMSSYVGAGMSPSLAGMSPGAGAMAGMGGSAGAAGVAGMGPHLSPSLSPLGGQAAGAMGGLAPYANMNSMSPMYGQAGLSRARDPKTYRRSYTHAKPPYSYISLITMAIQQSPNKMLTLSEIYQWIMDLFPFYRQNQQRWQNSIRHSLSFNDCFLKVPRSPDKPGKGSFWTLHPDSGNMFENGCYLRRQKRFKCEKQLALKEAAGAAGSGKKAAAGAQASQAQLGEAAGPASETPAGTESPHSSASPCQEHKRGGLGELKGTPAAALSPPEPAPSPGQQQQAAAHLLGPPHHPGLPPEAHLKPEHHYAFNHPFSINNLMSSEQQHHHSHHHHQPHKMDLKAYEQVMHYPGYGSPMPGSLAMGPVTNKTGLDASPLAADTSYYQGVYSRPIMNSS
Sequence of Heat shock factor protein 1 (Homo sapiens) (Q00613 whole entry, looked up): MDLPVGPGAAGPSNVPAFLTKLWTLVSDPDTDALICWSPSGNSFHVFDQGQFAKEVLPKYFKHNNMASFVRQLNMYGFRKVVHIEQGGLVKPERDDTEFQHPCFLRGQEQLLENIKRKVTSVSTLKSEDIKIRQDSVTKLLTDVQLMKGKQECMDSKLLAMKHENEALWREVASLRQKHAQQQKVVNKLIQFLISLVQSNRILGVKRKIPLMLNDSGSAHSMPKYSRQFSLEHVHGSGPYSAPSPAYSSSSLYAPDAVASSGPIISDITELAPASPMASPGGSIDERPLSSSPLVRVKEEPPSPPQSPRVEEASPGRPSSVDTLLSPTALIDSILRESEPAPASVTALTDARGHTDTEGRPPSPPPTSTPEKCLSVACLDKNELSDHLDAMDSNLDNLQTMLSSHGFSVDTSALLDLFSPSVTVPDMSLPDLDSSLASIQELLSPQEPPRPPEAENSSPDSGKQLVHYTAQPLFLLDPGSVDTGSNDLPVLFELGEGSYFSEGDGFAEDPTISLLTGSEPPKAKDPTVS
Sequence of Hepatocyte nuclear factor 6 (Homo sapiens) (Q9UBC0 whole entry, looked up): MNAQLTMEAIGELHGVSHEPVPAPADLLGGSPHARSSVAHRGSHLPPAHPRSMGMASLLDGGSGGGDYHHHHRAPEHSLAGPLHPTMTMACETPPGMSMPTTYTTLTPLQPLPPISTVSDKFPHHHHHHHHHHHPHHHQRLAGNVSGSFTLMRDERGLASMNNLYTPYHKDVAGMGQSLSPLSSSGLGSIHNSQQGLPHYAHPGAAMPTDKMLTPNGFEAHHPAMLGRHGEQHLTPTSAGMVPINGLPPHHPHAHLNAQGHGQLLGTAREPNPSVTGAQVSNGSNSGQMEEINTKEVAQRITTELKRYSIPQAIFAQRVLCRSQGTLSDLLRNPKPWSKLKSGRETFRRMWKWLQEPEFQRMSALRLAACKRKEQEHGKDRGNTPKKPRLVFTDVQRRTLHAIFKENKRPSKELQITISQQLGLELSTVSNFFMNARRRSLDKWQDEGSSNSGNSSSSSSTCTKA
Sequence of Hypoxia-inducible factor 1-alpha (Homo sapiens) (Q16665 whole entry, looked up): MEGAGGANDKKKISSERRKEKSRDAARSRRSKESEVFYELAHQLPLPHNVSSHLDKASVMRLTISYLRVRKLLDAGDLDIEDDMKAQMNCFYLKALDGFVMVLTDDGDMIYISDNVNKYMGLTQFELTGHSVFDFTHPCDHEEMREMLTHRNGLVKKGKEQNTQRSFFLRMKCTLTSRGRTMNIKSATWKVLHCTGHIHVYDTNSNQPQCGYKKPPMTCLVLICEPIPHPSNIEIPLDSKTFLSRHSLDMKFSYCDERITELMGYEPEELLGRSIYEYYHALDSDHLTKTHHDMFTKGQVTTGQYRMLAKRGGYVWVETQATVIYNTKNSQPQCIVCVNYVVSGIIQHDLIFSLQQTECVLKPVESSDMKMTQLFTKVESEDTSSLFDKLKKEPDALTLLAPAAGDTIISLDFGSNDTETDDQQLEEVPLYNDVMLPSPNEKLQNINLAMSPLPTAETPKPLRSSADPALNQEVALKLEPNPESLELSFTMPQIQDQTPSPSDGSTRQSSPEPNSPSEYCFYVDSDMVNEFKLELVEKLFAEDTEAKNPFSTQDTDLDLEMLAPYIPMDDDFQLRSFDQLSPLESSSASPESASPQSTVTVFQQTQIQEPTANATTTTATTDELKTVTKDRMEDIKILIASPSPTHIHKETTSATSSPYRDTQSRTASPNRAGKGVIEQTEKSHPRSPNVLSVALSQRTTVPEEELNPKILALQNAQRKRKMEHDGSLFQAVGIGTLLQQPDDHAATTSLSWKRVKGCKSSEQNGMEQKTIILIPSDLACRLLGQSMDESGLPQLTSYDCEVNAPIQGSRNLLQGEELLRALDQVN
Sequence of Bile acid receptor (Homo sapiens) (Q96RI1 whole entry, looked up, the tested form may be a part): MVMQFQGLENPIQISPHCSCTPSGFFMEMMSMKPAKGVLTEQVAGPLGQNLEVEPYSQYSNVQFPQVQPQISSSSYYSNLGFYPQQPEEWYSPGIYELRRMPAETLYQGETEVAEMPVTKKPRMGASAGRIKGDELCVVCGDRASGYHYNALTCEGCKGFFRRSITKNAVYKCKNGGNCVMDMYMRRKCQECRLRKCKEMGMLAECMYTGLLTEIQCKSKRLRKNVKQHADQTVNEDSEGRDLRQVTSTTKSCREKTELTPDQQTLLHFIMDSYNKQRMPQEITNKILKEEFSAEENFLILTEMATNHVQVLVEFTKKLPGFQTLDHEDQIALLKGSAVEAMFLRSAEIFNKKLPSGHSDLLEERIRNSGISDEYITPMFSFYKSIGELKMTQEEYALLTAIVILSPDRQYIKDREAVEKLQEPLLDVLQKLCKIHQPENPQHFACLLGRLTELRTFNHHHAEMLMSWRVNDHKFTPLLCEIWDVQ

As to `CCCCC(CC)COC(=O)c1ccccc1O` (centres undefined), the result in experiment [1], in [2], in experiment [3], in experiment [4], in experiment [6] and in experiment [7] was inactive. Further, the result in experiment [8], in experiment [9], in experiment [10], in [11], in [12] and in experiment [13] was inactive. Besides, the compound was classed as inactive in experiment [14], in experiment [15], in experiment [16], in [17], in [18] and in experiment [19]. Also, in [5], the AC50 was 32.5 µM (active).

As for `O=C1CCCN1CCO`, the outcome in experiment [1], in [2], in experiment [3], in experiment [4], in experiment [5] and in experiment [6] was inactive. Besides, the result in experiment [7], in experiment [8], in experiment [9], in experiment [10], in experiment [11] and in experiment [12] was inactive. Further, the compound was classed as inactive in [13], in experiment [14], in [15], in experiment [16], in experiment [17] and in experiment [18]. In experiment [19], the result was inactive.

In the case of `CC(C)(c1cc(Br)c(OCCO)c(Br)c1)c1cc(Br)c(OCCO)c(Br)c1`, the result in [1], in experiment [2], in experiment [5], in experiment [8], in [9] and in experiment [10] was inactive. In addition, the call in experiment [14] and in experiment [19] was inactive. Besides, the AC50 is 10.5 µM (active) in [3]; 44.5 µM (active) in [4]; 43.7 µM (active) in experiment [6]; 44.2 µM (active) in [7]; 7.14 µM (active) in [20]; 44.2 µM (active) in [11]. In addition, the AC50 in [12] was 7 µM (active); in experiment [15] it was 6.89 µM (active); in [16], 42.2 µM (active); in experiment [18], 18.4 µM (active).

On to `Cc1ccc([N+](=O)[O-])cc1S(=O)(=O)O`, for which the outcome in experiment [1], in experiment [2], in experiment [3], in [4], in experiment [5] and in [6] was inactive. For the same compound, the call in [7], in experiment [9], in [10], in experiment [11], in experiment [12] and in experiment [13] was inactive. In addition, the result in experiment [14], in [15], in experiment [16], in experiment [17] and in experiment [18] was inactive. Further, the AC50 in experiment [8] is 153 µM (active).

(Values after PubChem BioAssay (EPA / NIEHS).)
